Results taken from PubChem BioAssay (NCATS).
Inconclusive results are not listed. A call without a number means that no potency is given here. Active and inactive are the calls of the source. Calls follow the shape of the full dose curve.
Potency is read from the fitted curve at half-maximal effect.

Assay: Cytotoxicity counterscreen for inhibitors of SARS-CoV-2 cell entry (AID 1645845); also: nearly all actives have a fitted effect of over 50% in size
Conditions: cell viability (SARS-CoV-2 entry assay cells); series mostly up to 57.1 µM
Text: Assay Provider: Wei Zheng, Ph.D.
National Center for Advancing Translational Sciences, National Institute of Health, Rockville, MD.
SARS-CoV-2 spike protein, within the viral envelope, mediates viral attachment and infection of host cells. The SARS-CoV-2 spike protein specifically binds to the host receptor ACE2 (Angiotensin-converting enzyme 2). This interaction promotes endocytosis of the viral particle, additional events lead to viral-host cell membrane fusion and release of the viral contents, allowing viral replication.
While SARS-CoV-2 requires BSL-3 facilities for live virus work, pseudo-typed partices (PP) that incorporate SARS-CoV-2 spike proteins without replication elements could facilitate studies on viral entry mechanisms in a BSL-2 setting. This PP cell entry assay could also enable screening of small molecule compound libraries in BSL-2 setting to identify inhibitors of SARS-CoV-2 cell entry. To eliminate false positive compounds, ATP content cytotoxicity assay was screened in the same cell line.
SEQUENCE No. (e.g., 1, 2, 3, etc.); […] (e.g., Cells, Incubation, Reagent, etc.); VALUE and DESCRIPTION.
1. Cells. Seed 1500 HEK293-ACE2 cells (Expi293F with stable expression of human ACE2) in 2 uL/well media (DMEM, 10% FBS, 1x L-glutamine, 1x Pen/Strep, 1 ug/ml puromycin) in white 1536-well assay plates (Greiner #782073).
2. Incubation. Incubate at 37 C with 5% CO2 overnight (~16 h).
3. Compounds. Dispense 23 nL/well compounds in DMSO via pin transfer.
4. Incubation. Incubate for 1 h at 37C 5% CO2.
5. Reagent. Dispense 2 uL/well of media (DMEM, 10% FBS, 1x L-glutamine, 1x Pen/Strep, 1 ug/ml puromycin).
6. Incubation. Incubate at for 48h at 37C 5% CO2
7. Reagent. Dispense 4 uL/well of ATPLite 1step luminescence assay reagent (PerkinElmer #6016739).
8. Incubation. Incubate for 15 min at room temperature.
9. Detection. Read luminescence signal (Viewlux plate reader, PerkinElmer). Data was normalized with wells containing cells as 100%, and wells without cells (media only control) as 0%.
With `COc1cc(OC)c(C(=O)CCCN2CCCC2)c(OC)c1` the Potency was “inactive”.
With `O=C(/C=C/c1ccccc1)OCc1ccccc1` the Potency was “inactive”.
With `C[C@@H]1[C@H](O)[C@@H](C)/C=C/C=C\C=C\C=C\C=C\C=C\C=C\[C@H](O[C@@H]2O[C@H](C)[C@@H](O)[C@H](N)[C@@H]2O)C[C@@H]2O[C@](O)(C[C@@H](O)C[C@@H](O)[C@H](O)CC[C@@H](O)C[C@@H](O)CC(=O)O[C@H]1C)C[C@H](O)[C@H]2C(=O)O` (stereo in doubt) the Potency was “inactive”.
With `CC(C)c1cccc(C(C)C)c1O` the Potency was “inactive”.
For `CO[C@@]1(NC(=O)C2SC(=C(C(N)=O)C(=O)O)S2)C(=O)N2C(C(=O)O)=C(CSc3nnnn3C)CS[C@@H]21` (stereo not given in full), the Potency was “inactive”.
With `CCS(=O)(=O)CCn1c([N+](=O)[O-])cnc1C` the Potency was “inactive”.
With `CC(C(=O)O)c1cccc(Oc2ccccc2)c1` (stereo not given) the Potency was “inactive”.
For `Cc1ccc(Cl)c(Nc2ccccc2C(=O)O)c1Cl`, the Potency was “inactive”.
In the case of `Cc1cccc(C)c1NC(=O)c1cc(S(N)(=O)=O)c(Cl)cc1O`, the Potency is reported as “inactive”.
In the case of `C[C@@H]1CC2=CC(=O)CC[C@@H]2[C@H]2CC[C@@]3(C)[C@@H](CC[C@]3(C)O)[C@@H]21`, the Potency is reported as “inactive”.
In the case of `c1ccc2sc(SSc3nc4ccccc4s3)nc2c1`, the Potency is reported as “inactive”.
With `CCC(CC)(CNC(=O)CCCO)c1cccc(OC)c1` the Potency was “inactive”.
With `COc1ccc2[nH]cc(CCNC(C)=O)c2c1` the Potency was “inactive”.
For `Cc1cc2cc3c(C)cc(=O)oc3c(C)c2o1`, the Potency was “inactive”.
In the case of `Cc1ccsc1/C=C/C1=NCCCN1C`, the Potency is reported as “inactive”.
With `CC(C(=O)O)c1ccc(C(=O)c2ccccc2)s1` (stereo not given) the Potency was “inactive”.
With `O=c1cc(O)c(Cl)c[nH]1` the Potency was “inactive”.
In the case of `CCOC(=O)c1ccc(N)cc1`, the Potency is reported as “inactive”.
In the case of `COc1ccc(NS(=O)(=O)c2ccc(N)cc2)nn1`, the Potency is reported as “inactive”.
In the case of `CC(C)(C)NCC(O)COc1ccccc1OCC1CCCO1` (stereo not given), the Potency is reported as “inactive”.
In the case of `NC(=O)c1ccccc1O`, the Potency is reported as “inactive”.
For `CC(C)c1ccc2oc3nc(N)c(C(=O)O)cc3c(=O)c2c1`, the Potency was 10 µM (active).
For `CC(C)[C@H](N)C(=O)OCC(CO)OCn1cnc2c(=O)[nH]c(N)nc21` (stereo not given in full), the Potency was “inactive”.
For `CC(=O)NC[C@H]1CN(c2ccc(N3CCOCC3)c(F)c2)C(=O)O1`, the Potency was “inactive”.
With `CCOc1ccc(NC(=O)CC(C)O)cc1` (stereo not given) the Potency was “inactive”.
With `Cc1noc(NS(=O)(=O)c2ccc(N)cc2)c1C` the Potency was “inactive”.
For `C/C(=N\O)[C@@H](C)NCC(C)(C)CN[C@H](C)/C(C)=N/O`, the Potency was “inactive”.
With `O=P(O)(O)C(Sc1ccc(Cl)cc1)P(=O)(O)O` the outcome was “inactive [at 0.702 µM]”.
In the case of `CO[C@@]1(NC(=O)CSC[C@@H](N)C(=O)O)C(=O)N2C(C(=O)O)=C(CSc3nnnn3C)CS[C@@H]21`, the Potency is reported as “inactive”.
With `c1ccc2c(CC3=NCCN3)cccc2c1` the Potency was “inactive”.
In the case of `O=C(OOC(=O)c1ccccc1)c1ccccc1`, the Potency is reported as “inactive”.
With `CCCC(O)C(CC)CO` (stereo not given) the Potency was “inactive”.
In the case of `CC1(C)O[C@@H]2C[C@H]3[C@@H]4CCC5=CC(=O)C=C[C@]5(C)[C@@]4(F)[C@@H](O)C[C@]3(C)[C@]2(C(=O)CO)O1`, the Potency is reported as “inactive”.
With `C[C@@H]1O[C@@H](OC[C@H]2O[C@@H](Oc3c(-c4ccc(O)c(O)c4)oc4cc(O)cc(O)c4c3=O)[C@H](O)[C@@H](O)[C@@H]2O)[C@H](O)[C@H](O)[C@H]1O` the Potency was “inactive”.
For `Cc1ccccc1C(=O)N1CC/C(=N\OS(=O)(=O)O)c2ccc(Cl)cc21`, the Potency was “inactive”.
For `CN1C(C(=O)Nc2ccccn2)=C(O)c2sccc2S1(=O)=O`, the Potency was “inactive”.
In the case of `Cc1cc(C)nc(NS(=O)(=O)c2ccc(N)cc2)n1`, the Potency is reported as “inactive”.
For `Cc1ccc(C(=O)C(=O)O)cc1C`, the Potency was “inactive”.
In the case of `C[C@]12CC[C@@H]3c4ccc(OC(=O)N(CCCl)CCCl)cc4CC[C@H]3[C@@H]1CC[C@@H]2OP(=O)(O)O`, the Potency is reported as “inactive”.
With `CCCCCCCCCCCCCCCCCC(=O)OCC(O)CO` (stereo not given) the Potency was “inactive”.
